Screening results: PubChem BioAssay, several laboratories
In the library only some 6.7% were active in any assay of this set; here they are far more common.
Bead autofluor: counter-screen for toxin protease inhibitors: compound fluorescence | compound autofluorescence counterscreen, microsphere flow cytometry; stronger effect = higher value | fluorescence intensity (test concentration not listed) | hit rate 3.1% among 360,000 | AID 624483; in the data active = fluorescence intensity above about 16000; inconclusive = no clear call, values can overlap the other calls
FBA Mtb inh: Mtb fructose-bisphosphate aldolase inhibition | P9WQA3 | purified M. tuberculosis FBA, fluorescence read-out | inhibition, % at 1 µM | hit rate 2.3% among 360,000 | AID 588726; in the data active = inhibition above about 27%
Target sequence (P9WQA3 whole entry, looked up): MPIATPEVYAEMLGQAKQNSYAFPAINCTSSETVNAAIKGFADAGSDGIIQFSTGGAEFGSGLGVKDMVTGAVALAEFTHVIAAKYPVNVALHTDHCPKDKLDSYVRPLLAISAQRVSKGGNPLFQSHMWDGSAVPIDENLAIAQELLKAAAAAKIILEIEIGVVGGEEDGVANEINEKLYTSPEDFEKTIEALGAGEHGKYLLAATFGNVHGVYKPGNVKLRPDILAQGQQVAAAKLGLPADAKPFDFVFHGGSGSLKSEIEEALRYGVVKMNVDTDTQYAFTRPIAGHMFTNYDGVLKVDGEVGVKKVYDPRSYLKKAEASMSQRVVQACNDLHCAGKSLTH
BoNT A protease: BoNT A light chain protease inhibition. multiplex microsphere protease substrate cleavage, flow cytometry. inhibition, % at 10 µM. hit rate 0.17% among 360,000. AID 588499
Anthrax LF inh2: anthrax lethal factor protease inhibition; P15917; multiplex microsphere protease cleavage assay, LF; inhibition, % at 10 µM; hit rate 0.12% among 360,000
GDH-TPI counter-1: inhibits GDH-TPI coupling enzymes, artifact for Mtb FBA screen. GDH-TPI coupled enzyme counterscreen, NADH absorbance. hit rate 1.2% among 360,000. inhibition, % at 4.8 µM; in the data active = inhibition above about 30%
BoNT F protease: BoNT F light chain protease inhibition; Multiplex microsphere protease cleavage assay, flow cytometry; inhibition, % at 10 µM; hit rate 0.22% among 360,000; in the data active = inhibition above about 35%, passing the limit was not always enough; inconclusive = no clear call, values can overlap the other calls
Mtb FBA confirm: Mtb FBA inhibition, confirmed | AID 651616 | hit rate 78% among 5,600 | purified M. tuberculosis FBA, fluorescence read-out | shares compounds with FBA Mtb inh | inhibition, % at 1 µM; in the data active = inhibition above about 27%
GDH-TPI counter-2: GDH-TPI inhibition counter-screen for FBA inhibitors; shares compounds with FBA Mtb inh; GDH-TPI coupled enzyme counterscreen, fluorescence; inhibition, % at 1 µM; hit rate 81% among 5,600; in the data active = inhibition above about 10%
Numbers stand for hits; 0 = inactive; ? = inconclusive; - = not tested or not shown; + = active, no number. Cut-off read from the data, not from the text of the source, unless noted: active = inhibition above about 30%; inconclusive = no clear call, values can overlap the other calls; inactive = below that.

SMILES	Bead autofluor	FBA Mtb inh	BoNT A protease	Anthrax LF inh2	GDH-TPI counter-1	BoNT F protease	Mtb FBA confirm	GDH-TPI counter-2
CC1(C)CC(CC(=O)O)(c2ccc(Cl)cc2)CCO1 (stereo unspecified)	0	0	0	0	0	0	-	-
CCOC(=O)CSC1=Nc2ccccc2C2=NC(CC(=O)NCc3ccccc3)C(=O)N12 (stereo unspecified)	0	29	0	0	0	0	103	102
CC(=O)Nc1cncc(-c2cccc(C(=O)NC3CC3)c2)n1	0	0	0	0	0	0	-	-
COC(=O)c1sc2ccccc2c1N	0	78.7	0	0	0	0	+	+
CCc1ccccc1OCc1nc2ccc(S(=O)(=O)N3CCOCC3)cc2[nH]1	0	0	0	0	0	0	-	-
Cc1c(N2C(=O)/C(=C/c3cccc4ccccc34)SC2=S)c(=O)n(-c2ccccc2)n1C	0	0	0	0	0	0	-	-
CN(C)CCCOc1ccc(-c2cccc3nncn23)cn1	0	43.3	0	0	0	0	145.8	120.3
CCOC(=O)COc1nc2c(c(-c3ccco3)c1C#N)CCc1ccccc1-2	0	30.3	0	?	0	0	0	14.4
O=C(O)c1cc2nccc(-c3ccco3)n2n1	0	32.1	0	0	36.4	0	122.2	98.0
CC1=C(C(=O)N(C)C)CC(CC(=O)NCc2cccs2)C(=O)N1CCC1=CCCCC1 (stereo unspecified)	0	0	0	0	0	0	-	-
COc1cc(C)cc2oc(=O)c(CC(=O)N3C[C@H]4C[C@@H](C3)c3cccc(=O)n3C4)c(C)c12	0	81	0	0	0	0	139	124
COC(=O)c1cc(C)nc(N)c1C#N	0	108	0	0	0	0	128	82
N#Cc1cc2c(=O)n3ccccc3nc2n(CCCn2ccnc2)c1=N	0	0	0	0	0	0	-	-
O=C(N=Nc1c(O)[nH]c2ccc(F)cc12)C1COc2ccccc2O1 (stereo unspecified)	0	38	0	0	0	0	131	104
O=C(COC(=O)[C@@H]1CCCN1C(=O)c1cccs1)NCCc1ccccc1	0	27.5	0	0	0	0	0	0
Cc1nn(C)c(C(=O)NNC(=S)Nc2ccc(F)cc2)c1[N+](=O)[O-]	0	0	0	0	0	0	-	-
Cc1cc(N2CCN(C)CC2)nc2ccc(NC(=S)N3CCN(c4ccc(F)cc4)CC3)cc12	0	0	0	0	0	0	-	-
Cc1nn(CCc2nn[nH]n2)c2nc(C(F)(F)F)cc(C(F)(F)F)c12	0	39.2	0	0	0	0	-	+
COc1ccc(-c2cc(C(F)F)n3ncc(C(=O)N4CCc5ccccc5C4)c3n2)cc1	0	30	0	0	0	0	83	76
CCCCNC(=O)c1cc2c(=O)n3cccc(C)c3nc2s1	0	74	0	0	0	0	+	+
N#Cc1ccccc1OCC(=O)OCC(=O)N1CCN(C(=O)c2ccco2)CC1	0	73.9	0	0	0	0	170.5	147.1
O=c1[nH]c(NCCO)nc2c1C1(CCCCC1)Cc1ccccc1-2	0	98	0	0	0	0	0	0
Cc1cccc(CCNC(=O)COc2cc(=O)n(C)c3ccccc23)c1	0	0	0	0	0	0	-	-
Cc1cc(N2CCOCC2)nc2ccc(NC(=O)CCC(=O)N3CCN(c4ccccc4F)CC3)cc12	0	49.6	0	0	0	0	76.4	54.9
Cc1ccc(C2NC(=O)NC3=C2CCc2ccccc23)cc1 (stereo unspecified)	0	35	0	0	0	0	61	55
SMILES	Bead autofluor	FBA Mtb inh	BoNT A protease	Anthrax LF inh2	GDH-TPI counter-1	BoNT F protease	Mtb FBA confirm	GDH-TPI counter-2
Cc1cc(S(N)(=O)=O)c(N)c(S(N)(=O)=O)c1	0	29	0	0	0	?	+	+
O=C(NCC1CCCO1)c1ccc2c(c1)N(Cc1ccc(F)cc1Cl)C(=O)CS2 (stereo unspecified)	0	0	0	0	0	0	-	-
CNc1nc(SCc2ccccc2)nc(N2CCOCC2)n1	0	0	0	0	0	0	-	-
CCc1ccccc1N(C(=O)c1snc(C(N)=O)c1N)C(C(=O)NCC1CCCO1)c1ccc(OC)c(OC)c1 (stereo unspecified)	0	62	0	0	0	0	+	+
CC1CN(c2oc(-c3ccco3)nc2C#N)CC(C)O1 (stereo unspecified)	0	88	0	0	0	0	138	93
O=C(CC(SCCO)c1ccc2c(c1)OCO2)c1ccco1 (stereo unspecified)	0	0	0	0	0	0	-	-
CN(C)C(=O)c1ccc(NC(=O)c2cc(-n3cnnc3)ccc2Cl)cc1	0	0	0	0	0	0	-	-
O=C1CCCCC1Oc1ccc2ccc(=O)oc2c1 (stereo unspecified)	0	58.2	0	0	0	0	+	174.4
NC(=O)CSC1=Nc2ccccc2C2=NC(c3ccccc3)C(=O)N12 (stereo unspecified)	0	28	0	0	0	0	51	43
COc1ccc(-c2cc3nc(-c4ccccc4)cc(N4CCC(O)CC4)n3n2)cc1	0	80	0	0	0	0	39	27
COc1ccc(-c2c[n+]3c4n2CCCCC4=C(c2ccccc2)C3)cc1	0	105.9	0	0	0	0	0	0
CC1=CC(c2ccccc2)n2nc(NS(=O)(=O)c3ccc(C)cc3)nc2N1 (stereo unspecified)	0	49	0	0	0	0	0	15
O=C(COc1ccccc1)Nc1ccc(NC(=O)c2ccco2)cc1	0	0	0	0	0	0	-	-
CC1CCCCN1C(=O)c1c(Cl)cnn1C (stereo unspecified)	0	0	0	0	0	0	-	-
Cc1cc(N2CCOCC2)nc2ccc(NC(=O)CCC(=O)N3CCCC(C)C3)cc12 (stereo unspecified)	0	53.8	0	0	0	0	113.9	84.1
O=C(Nc1cc(Cl)ccc1O)C1CC(c2ccccc2O)=NO1 (stereo unspecified)	0	0	0	0	0	0	-	-
O=C(NCCCN1CCc2ccccc2C1)C1CCN(S(=O)(=O)N2CCCC2)CC1	0	0	0	0	0	0	-	-
Cc1ccc(C(=O)CC(c2cccs2)S(=O)(=O)c2ccc(C)cc2)cc1 (stereo unspecified)	0	101.5	0	0	0	0	61.2	28.9
CNc1cncc(-c2ccc(OC)cc2OC)n1	0	52.1	0	0	0	0	0	0
CC1CCN(c2nc3c(c(=O)n(C)c(=O)n3C)n2CCSc2nc3ccccc3s2)CC1	0	0	0	0	0	0	-	-
C/C(=N\NC(=O)c1cc(-c2ccc(C)s2)nc2ccccc12)c1cccnc1	0	62	0	0	0	0	136	111
C1=C\CCC2(OCCO2)C2(CC/1)OCCO2	0	0	0	0	0	0	-	-
Cc1ccc2[nH]c(=O)c3cc(C(=O)N(CCCOC(C)C)Cc4ccco4)sc3c2c1	0	28	0	0	0	0	0	11
O=C(N/N=C/c1ccc(Br)s1)c1ccc([N+](=O)[O-])cc1	0	0	0	0	0	0	-	-
C=CCn1c(SCC(=O)Nc2c(C)n(C)n(-c3ccccc3)c2=O)nc2sc(C)c(C)c2c1=O	0	0	0	0	0	0	-	-
CC1=NCCc2c1[nH]c1cc(O)ccc21	0	74	0	0	0	0	94	48
C[C@]12c3[nH]c4cc(-c5ccco5)ccc4c3CCN1C(=O)[C@@H](CC(=O)NCCN1CCOCC1)C[C@@H]2C(=O)N1CCCCC1	0	34.8	0	0	0	0	0	0
c1ccc2c(c1)CCc1c-2nc2ccccc2c1N1CCOCC1	0	0	0	0	0	0	-	-
COc1ccc(Br)c(C(=O)Nn2c(C)nc3ccccc3c2=O)c1	0	0	0	0	0	0	-	-
